This note sets out measurements from PubChem BioAssay (NCATS).

Inconclusive results are not listed. Values without a mark were called inactive. The source made the active and inactive calls. The call rests on the fitted dose curve; in most records, active means well fitted inhibition curve with a large enough effect; inconclusive means small, poorly fitted or top-dose-only effect; inactive means flat fitted curve, though single readings scatter. Starred links: 1 amine or outer side, 2 acyl side, 3 side chain; linkers in the order of their positions; H or OH if unused. Positions of bridges follow the written chain, without caps; N, C: chain ends. Non-standard residues stand in square brackets, D forms with d. Residues, ends and D or L forms follow the SMILES beside them. Chains are numbered I, II in the order given. Actinocin(9to1) = Cc1c2oc3c(C)ccc(C(=O)[*:1])c3nc-2c(C(=O)[*:2])c(N)c1=O; NMeV = CN[CH](C(=O)O)C(C)C; Sar = CNCC(=O)O
On the % scale 0 is the no-effect control and ±100 the full control effect; potency means the concentration at half of the fitted maximal effect.

The assay deals with NIH3T3. Nature of the assay: Cytotoxic Profiling of Annotated Libraries Using Quantitative High-Throughput Screening (AID 1296008). Further: nearly all actives have a fitted effect of over 60% in size. As to conditions: Five cell lines viability, CellTiter-Glo ATP luminescence, 48-72 h; max response: stronger effect = lower value. The method in brief: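 Compounds were pin-transferred onto cells and incubated 48 or 72 hr at 37 degree Celsius, 95% humidity. CellTiter-Glo was added, plates sat 10 min at room temperature, then ATP-coupled luminescence was imaged as the viability read-out.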
Background: ATP-based viability assays read luminescence as a measure of living cells.
`O=C(C=CC#Cc1cccc(NS(=O)(=O)c2ccccc2)c1)NO`: the Potency was 10.5 µM (active).
Regarding `COC(=O)[C@H](CCCN=C(N)N)NS(=O)(=O)c1ccc(C)cc1`, the max response is 2.63%.
On the same count and under the same terms, to `Cc1c2oc3c(C)ccc(C(=O)NC4C(=O)NC(C(C)C)C(=O)N5CCCC5C(=O)N(C)CC(=O)N(C)C(C(C)C)C(=O)OC4C)c3nc-2c(C(=O)NC2C(=O)NC(C(C)C)C(=O)N3CCCC3C(=O)N(C)CC(=O)N(C)C(C(C)C)C(=O)OC2C)c(N)c1=O` (stereo unspecified) (I: TVP[Sar][NMeV] / II: TVP[Sar][NMeV]; ester I:1-I:C, II:1-II:C; linker I:N-II:N via Actinocin(9to1); configuration not given here) belongs -100%.
Still for that read-out and setting: to `CC(=O)OC[C@@H]1O[C@@H](n2ccc(=O)[nH]c2=O)[C@H](OC(C)=O)[C@H]1OC(C)=O` belongs -12.5%.
As to `NC(=O)Nc1cc(-c2ccc(CN3CCOCC3)cc2)sc1C(N)=O`, the Potency is 0.662 µM (active).
As for `CC(=O)OCC(=O)[C@@]12N=C(C)O[C@H]1C[C@H]1[C@@H]3CCC4=CC(=O)C=C[C@]4(C)[C@@H]3[C@@H](O)C[C@@]12C`, the max response is -3.36%.
